# From PubChem BioAssay AID1508600 (Functional Genomics Laboratory (NCATS/FGL), 2020)
# Out of some 53,000 sequences screened, about 3,700 (7%) were called active.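 How the source made its calls: active means gene knockdowns whose robust z-score for IL-1 alpha signal is at least 2 or at most -2, so actives lie on both sides; inactive means the rest.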 This excerpt belongs to a sample that is enriched for actives.
# Test: Components of the Cytosolic LPS Sensing Pathway: Gene Identification via Genome-wide siRNA Screen;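 further: robust z of the log signal after scaling to non-targeting control siRNA wells of the plate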
# Conditions: RAW264.7 macrophages, IL-1a HTRF, actives lie on both sides, screened at 100 nM (by protocol), cells primed 5 h with Pam3CSK4 first
# Procedure, shortened: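 Three distinct siRNAs per gene were tested singly at 100 nM in RAW264.7 macrophages. Following Pam3CSK4 priming and 24 hour LipidA transfection, IL-1a secretion was read by HTRF.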
row,Sequence,z-score
1,CCAUCCCGUUCACUAGAGATT against Mypn,-1.73 (inactive)
2,GGAUAUGCACUGUUUUCAATT against Nudt16,2.28 (active)
3,GCUCGAUUCAGAAAUCUACTT against Sgce,-0.735 (inactive)
4,GGACCAGCUUGAAGCUGAATT against Atl2,0.388 (inactive)
5,GCCAACGAGAGUAAACACGTT against 5930403N24Rik,-0.0706 (inactive)
6,GGUAAGAAAACUGACCUUATT against Abra,-0.787 (inactive)
7,GGAGAAGCUGUUUGUUCUGTT against Ftcd,0.507 (inactive)
8,GGAGUCUGCUGGUUUAGUGTT against Fmc1,0.0551 (inactive)
9,GGCUGAACAGGCAUGAUCATT against Rpap1,-3 (active)
10,GAGUGGUUUCUAAUUCGUATT against A830031A19Rik,2.56 (active)
11,GGCAAUUUCUAAACAGGGATT against Atp6v1f,-2.01 (active)
12,GGCAAACAUGAAUCUUACCTT against Cyth4,-0.375 (inactive)
13,GCGGUUUUGUGUCAGGGACTT against 4833408A19Rik,-0.682 (inactive)
14,GGUGCCUUUCUGCUUUUGATT against Spink12,1.87 (inactive)
15,GGCAGAUUCAGACCUUCGATT against Sult1c2,-0.753 (inactive)
16,GGUGCUCCUAUCCUGUUCATT against Lhfp,-0.331 (inactive)
17,GGAUAGAUUUUAGGUAUUGTT against Htr5b,-0.475 (inactive)
18,GCAUCCUCUCACUCUCAAUTT against Grin2a,2.37 (active)
19,GGAGGAAGACACUCCCUCUTT against Atf4,-0.778 (inactive)
20,GGCAGCUAGAGAGAAUCCUTT against Akr1c12,-2.45 (active)
21,GCUCUCACCUUCAUUUGAATT against Tmem174,-1.37 (inactive)
22,GGCCCUAGAAAUAAUCUGCTT against Anks4b,0.0338 (inactive)

row,Sequence,z-score
1,GCAACUCAACCUCAACCAUTT against Lrrc8e,-0.597 (inactive)
2,GGGACAAUUGGAAAGGCGATT against Wdr55,0.507 (inactive)
3,GGAAUCAUCUGAACACACATT against Ctcf,-2.18 (active)
4,CGAUCUGUGAUUGAACCACTT against Pak1,-0.0456 (inactive)
5,GGGCGACUUAUUUUUUGUUTT against Zfp111,0.333 (inactive)
6,GGCCUGCCGGAGAUAAAGATT against Tex43,-0.759 (inactive)
7,GGCCUAUAAGUUGGACUCCTT against Sstr5,-0.897 (inactive)
8,CCUUACUCAAGAUCCUGCUTT against Olfr1243,-0.23 (inactive)
9,GGUCCAAAAGUUGUUUCAATT against Oga,3.12 (active)
10,GGGUCCUCUUUAAAAGGCUTT against Smc6,-1.1 (inactive)
11,GGCCUUAGUUUAUACAUGUTT against Dusp18,0.628 (inactive)
12,GGCGAAAUGAACACAAAGCTT against Edf1,0.983 (inactive)
13,GGAAGUUUAAAGUCUAGAATT against Adcy7,0.477 (inactive)
14,GGCACCAAUUACAAGAAAATT against V1rg10,0.257 (inactive)
15,GCUGAAGUGCAAGAACAAATT against Dmd,1.91 (inactive)
16,CCCAGCAGGCCAUAUUAGUTT against Cks1b,0.377 (inactive)
17,CGCAAUUCAGGUACCAAAUTT against Ndufv1,-0.0623 (inactive)
18,CUUACCACCCUGAGUUUCATT against Olfr1066,-3.2 (active)
19,CCCUAACAUUGAGAUGAUUTT against Peg10,-0.369 (inactive)
20,GGUAGAUGAUAAUUUCACUTT against 4930595M18Rik,-0.894 (inactive)
21,CUGUUACCUAUCCCUCAUCTT against Sstr3,-0.663 (inactive)
22,CCUUACCCUGUUAUACAAGTT against Hirip3,2.69 (active)

row,Sequence,z-score
1,GGCUAUAAAAGCACAGUUUTT against Slc25a26,-0.61 (inactive)
2,GCGAAGAGUGAUUGAUCCATT against Myh1,-0.773 (inactive)
3,GCUUUCCACCACGUACUGATT against Plekha6,-0.0754 (inactive)
4,GGAGAACUUAAAGCACAAUTT against Plxnb1,0.179 (inactive)
5,GCAGGUAAGUUAAAUGAUGTT against Ccdc148,0.961 (inactive)
6,GCCAGACACUUAAUCCCGUTT against Unc13d,0.147 (inactive)
7,GGUAGUAGUAAGCCAUAAATT against Exoc8,0.736 (inactive)
8,GGGUUGGAACAAGGUAAUUTT against Usp16,-0.546 (inactive)
9,GGAGGACCAUUGUAAGUAGTT against 9930022D16Rik,2.17 (active)
10,GCAUGCAUGCUAUUGUUUUTT against 4931431C16Rik,0.336 (inactive)
11,CGACAUGUAAAACUAUUGUTT against Cd300e,0.864 (inactive)
12,CCGAAUCUGUCGUCAAGGUTT against Trem3,0.552 (inactive)
13,GGCACCUUUCAACGUAACCTT against Ntn3,1.32 (inactive)
14,GGUAUUAUGACUGUAAAGGTT against Endou,0.0412 (inactive)
15,CCUCAUAGCCAGUCUUUUUTT against Pafah2,-0.553 (inactive)
16,GGUAAAGACUGGAUGGCUATT against Art5,2.14 (active)
17,GCUCAAGAGUCUAACUCCCTT against Serinc4,0.558 (inactive)
18,GUACACUCAAUCACUCUUGTT against Rexo5,0.966 (inactive)
19,GGCCUUCAACGAUUCAAUCTT against Olfr770,1.35 (inactive)
20,CCUAACAUAGUAUAGCCUUTT against Zfp868,-0.0695 (inactive)
21,GGAUCAGCUGUUGCCAGAGTT against Zfp384,0.806 (inactive)
22,GCUACAGAAACCCGGGUAGTT against Jsrp1,-1.46 (inactive)

row,Sequence,z-score
1,GGUGAUCCUUCUUUUUUACTT against Sgo1,-2.01 (active)
2,GGAGUACAGCAUCUCAGCATT against Cacng1,-2.17 (active)
3,GGGCUUUCCUCAAGGUAGUTT against Olfr62,-1.39 (inactive)
4,AGACUCGUACACGCAGGAATT against Ggn,0.882 (inactive)
5,GGCCAAUUUCUUCACUUCUTT against Ints11,-0.809 (inactive)
6,CCAACAACGGCAUUCACUATT against Ebf3,-0.676 (inactive)
7,GCUGGUGCUCUUCACCAUATT against Fbxw17,-0.419 (inactive)
8,GGUCCUAAAAUUUCCUCUUTT against Prdx3,0.854 (inactive)
9,GCCAUGUCAAUCAAUCACUTT against Nucks1,-2.57 (active)
10,CCAGAUAGGUAAAAAACAATT against Acta2,-0.562 (inactive)
11,GGCUUUAAGAAUGUAUCGCTT against Dpp3,-0.751 (inactive)
12,GGGCUACUAUUCAUUGAUCTT against 4930550L24Rik,1.94 (inactive)
13,GCCUUGCCCUGACUAUGUUTT against Paqr3,0.0997 (inactive)
14,GGUAUAGCUACCAUUUUUCTT against Ggct,-1.05 (inactive)
15,CCUCGAGUCACCAACAUCGTT against Stt3b,-2.46 (active)
16,GCCGUCUCUGUGUCACAAATT against Sirt1,-2.19 (active)
17,GGACCUGCCCAAAUCUGAUTT against Fbxo40,0.307 (inactive)
18,GGUGGCACAUAAGAAAUCCTT against Trim66,-1.61 (inactive)
19,GCGUACGUUCUCCUAACAUTT against Hbs1l,-1.9 (inactive)
20,GGCAGAAUGGGAAAUGUAUTT against Htr7,-0.841 (inactive)
21,GCCGAGCUCAUCAUCAUGATT against Prss40,2.5 (active)
22,GCUGGAAGAAAACUUCUAUTT against Jade2,2.49 (active)

row,Sequence,z-score
1,GGAUGCUGAGCUUUCUGACTT against Fchsd1,0.476 (inactive)
2,GGAUGACUGUAAGUUACGGTT against Mast2,-0.229 (inactive)
3,CCAUGGUCAUCCCGAUGUUTT against Olfr1454,0.171 (inactive)
4,CCAGUAGAAAGAAUCCAGATT against Gm128,0.0855 (inactive)
5,CGUAGCCGAGAAGACCCUATT against Shh,0.0734 (inactive)
6,GGACACUUUCUCAUAUCAUTT against Abca9,2.06 (active)
7,GGAUCCUUCGCUUUUAUCGTT against Nox1,-0.343 (inactive)
8,GGGCUUAAGGAAUAAACCATT against Phtf2,-0.317 (inactive)
9,GGAGAAGGUAGUUCUGAAATT against Slc7a11,-0.349 (inactive)
10,ACUAUGGUUGGUUCAAACGTT against Acat2,-1.23 (inactive)
11,GGACUUCCAGAUCCAACCUTT against Robo4,-0.867 (inactive)
12,GGUCUUCGCCACAUGGAAATT against Crkl,0.436 (inactive)
13,GCGUGUUGAAUUGAGGAAGTT against Galnt11,4.15 (active)
14,GGUGGUUCUGGUGUACAGUTT against Nxf1,-1.98 (inactive)
15,GGAGAAUGGUUCAUAUCUGTT against Trmt44,-0.849 (inactive)
16,GGCCCAACGACAUUUAUGUTT against Pop7,-1.38 (inactive)
17,GGCCCGUCACAUGAAGAAGTT against Ip6k3,0.238 (inactive)
18,GCCAUGAGACACCUUCUCUTT against Olfr843,-1.96 (inactive)
19,GCUACUAAACAAGCCGGCATT against Msl1,0.341 (inactive)
20,GGGCGUGAAUUCAGAGAUUTT against Pcdhgb5,-0.00376 (inactive)
